# Assay results as given in PubChem BioAssay (NCI).
# About 79,000 compounds went through this panel and 15% of them were active in at least one assay; those are over-represented in the sample as a whole. A number with no mark means an inactive call. The source made the active and inactive calls. Rule as the data show it: active = growth inhibition above about 70%; inactive = the rest.
# Legend:
# [1] = NCI Yeast Anticancer Drug Screen. Data for the rad52 strain (AID 147);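 also: 0% = growth of vehicle-treated control cultures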; conditions: S. cerevisiae rad52 mutant growth inhibition, stronger effect = higher value
# Outline: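 Inhibition of yeast growth, referenced to vehicle controls, was the measured output for a strain with defective DNA damage repair.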
# [2] = NCI Yeast Anticancer Drug Screen. Data for the wt1 strain (AID 149);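 also: 0% = growth of vehicle-treated wt1 cultures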; conditions: S. cerevisiae wt1 strain (SPY 50644) growth inhibition, stronger effect = higher value
# Outline: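 Vehicle-normalised growth inhibition; strain wt1; compound exposure.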
# [3] = NCI Yeast Anticancer Drug Screen. Data for the rad50EPP+ strain (AID 151);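 also: 0% = growth of vehicle-treated control cultures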; conditions: S. cerevisiae rad50 mutant strain, stronger effect = higher value
# Outline: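 Genetically defined yeast (rad50EPP+, DNA damage repair alteration) is grown with compound, and inhibition of growth is expressed relative to vehicle-treated controls.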
# [4] = NCI Yeast Anticancer Drug Screen. Data for the mgt1 strain (AID 153); conditions: S. cerevisiae mgt1 mutant growth inhibition, stronger effect = higher value
# Outline: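 In the mgt1 strain, test compounds were added and growth inhibition was determined relative to vehicle-treated controls.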
# [5] = NCI Yeast Anticancer Drug Screen. Data for the rad50 strain (AID 155);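 also: 0% = growth of vehicle-only cultures of the same strain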; conditions: S. cerevisiae rad50 strain growth inhibition, stronger effect = higher value
# Outline: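 A DNA repair-deficient yeast mutant serves as the test organism; compound-induced growth inhibition is calculated against vehicle-treated cells.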
# [6] = NCI Yeast Anticancer Drug Screen. Data for the mec2-1 strain (AID 157); conditions: S. cerevisiae mec2-1 strain, stronger effect = higher value
# Outline: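 Each compound was tested on mec2-1 yeast, a strain altered in DNA damage repair or cell cycle control. Growth inhibition is reported relative to vehicle.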
# [7] = NCI Yeast Anticancer Drug Screen. Data for the rad14 strain (AID 159);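 also: 0% = growth of vehicle-treated control cultures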; conditions: S. cerevisiae rad14 strain growth inhibition, stronger effect = higher value
# Outline: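 Vehicle-treated cultures served as the baseline for growth inhibition of a DNA repair-mutant yeast strain exposed to each compound.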
# [8] = NCI Yeast Anticancer Drug Screen. Data for the sgs1 mgt1 strain (AID 161);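 also: 0% = growth of cultures given vehicle only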; conditions: S. cerevisiae sgs1 mgt1 strain, stronger effect = higher value
# Outline: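 Genetically altered yeast, compound exposure, growth inhibition relative to vehicle.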
# [9] = NCI Yeast Anticancer Drug Screen. Data for the CLN2oe strain (AID 163);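 also: 0% = growth of vehicle-only control cultures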; conditions: S. cerevisiae CLN2oe strain, stronger effect = higher value
# Outline: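 First, the altered yeast strain was treated with each compound; second, its growth was measured; finally, inhibition was derived by comparison with vehicle controls.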
# [10] = NCI Yeast Anticancer Drug Screen. Data for the cln2 rad14 strain (AID 165);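 also: 0% = growth equal to vehicle treated cultures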; conditions: S. cerevisiae cln2 rad14 strain, stronger effect = higher value
# Outline: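 Test compounds were added to cln2 rad14 yeast cultures; inhibition of growth was then determined by comparison with vehicle treatment.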
# [11] = NCI Yeast Anticancer Drug Screen. Data for the bub3 strain (AID 167); conditions: S. cerevisiae bub3 mutant strain, stronger effect = higher value
# Outline: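 Inhibition values come from growth of compound-treated mutant yeast normalised to vehicle-treated controls.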
# [12] = NCI Yeast Anticancer Drug Screen. Data for the wt2 strain (AID 169);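 also: 0% = growth of vehicle-treated yeast cultures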; conditions: S. cerevisiae wt2 strain growth inhibition, stronger effect = higher value
# Outline: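 The panel's yeast strains carry defined changes in DNA repair or cell cycle genes. Each strain is grown with compound, and growth loss is scored relative to vehicle.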
# [13] = NCI Yeast Anticancer Drug Screen. Data for the mlh1 strain (AID 171);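 also: 0% = growth of vehicle-treated control cultures of the same strain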; conditions: S. cerevisiae mlh1 strain growth inhibition, stronger effect = higher value
# Outline: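 Inhibition values reflect reduced yeast growth in the presence of compound, referenced to vehicle controls, using a strain chosen for its alteration in DNA repair or cell cycle control.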
# [14] = NCI Yeast Anticancer Drug Screen. Data for the sgs1 strain (AID 173);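 also: 0% = growth of vehicle-only control cultures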; conditions: S. cerevisiae sgs1 mutant, stronger effect = higher value
# Outline: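 Vehicle-treated cultures served as reference for growth inhibition of a yeast strain altered in DNA damage repair or cell cycle control after compound exposure.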
# [15] = NCI Yeast Anticancer Drug Screen. Data for the mlh1 rad18 strain (AID 175); conditions: S. cerevisiae mlh1 rad18 strain growth inhibition, stronger effect = higher value
# Outline: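 Inhibition values reflect reduced growth of mutant yeast versus vehicle-treated controls following compound exposure; the mutations affect DNA damage repair.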
# [16] = NCI Yeast Anticancer Drug Screen. Data for the rad18 strain (AID 177); conditions: S. cerevisiae rad18 mutant growth inhibition, stronger effect = higher value
# Outline: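 Steps: expose repair-mutant yeast to compound; measure growth; express as inhibition relative to vehicle control.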
# [17] = at 5.0 µM (retest, dose inferred, filed as 0.5)
# [18] = at 50.0 µM (retest, dose inferred, filed as 5.0)
smiles,measurement,setting,value
CCOC(=O)/C(=C/c1cccc(Cl)c1)N(CC)CC,growth inhibition,[1]; at 1.2 µM,10%
same,growth inhibition,[1]; at 3.7 µM,13%
same,growth inhibition,[1]; at 11.0 µM,12%
same,growth inhibition,[1]; at 33.0 µM,49%
same,growth inhibition,[1]; at 100.0 µM,96% (active)
same,growth inhibition,[2]; at 1.2 µM,8%
same,growth inhibition,[2]; at 3.7 µM,13%
same,growth inhibition,[2]; at 11.0 µM,22%
same,growth inhibition,[2]; at 33.0 µM,43%
same,growth inhibition,[2]; at 100.0 µM,96% (active)
same,growth inhibition,[3]; at 1.2 µM,37%
same,growth inhibition,[3]; at 3.7 µM,29%
same,growth inhibition,[3]; at 11.0 µM,34%
same,growth inhibition,[3]; at 33.0 µM,45%
same,growth inhibition,[3]; at 100.0 µM,57%
same,growth inhibition,[4]; at 1.2 µM,8%
same,growth inhibition,[4]; at 3.7 µM,9%
same,growth inhibition,[4]; at 11.0 µM,27%
same,growth inhibition,[4]; at 33.0 µM,51%
same,growth inhibition,[4]; at 100.0 µM,93% (active)
same,growth inhibition,[5]; at 1.2 µM,-1%
same,growth inhibition,[5]; at 3.7 µM,5%
same,growth inhibition,[5]; [17],17%
same,growth inhibition,[5]; at 11.0 µM,6%
same,growth inhibition,[5]; at 33.0 µM,39%
same,growth inhibition,[5]; [18],75% (active)
same,growth inhibition,[5]; at 50.0 µM,77.4% (active)
same,growth inhibition,[5]; at 100.0 µM,95% (active)
same,growth inhibition,[6]; at 1.2 µM,6%
same,growth inhibition,[6]; at 3.7 µM,2%
same,growth inhibition,[6]; [17],-22%
same,growth inhibition,[6]; at 11.0 µM,7%
same,growth inhibition,[6]; at 33.0 µM,46%
same,growth inhibition,[6]; [18],86% (active)
same,growth inhibition,[6]; at 50.0 µM,78.5% (active)
same,growth inhibition,[6]; at 100.0 µM,95% (active)
same,growth inhibition,[7]; at 1.2 µM,-12%
same,growth inhibition,[7]; at 3.7 µM,10%
same,growth inhibition,[7]; at 11.0 µM,12%
same,growth inhibition,[7]; at 33.0 µM,46%
same,growth inhibition,[7]; at 100.0 µM,93% (active)
same,growth inhibition,[8]; [17],10%
same,growth inhibition,[8]; [18],90% (active)
same,growth inhibition,[8]; at 50.0 µM,83% (active)
same,growth inhibition,[9]; at 1.2 µM,8%
same,growth inhibition,[9]; at 3.7 µM,-9%
same,growth inhibition,[9]; at 11.0 µM,20%
same,growth inhibition,[9]; at 33.0 µM,45%
same,growth inhibition,[9]; at 100.0 µM,96% (active)
same,growth inhibition,[10]; [17],43%
same,growth inhibition,[10]; [18],94% (active)
same,growth inhibition,[10]; at 50.0 µM,87.5% (active)
same,growth inhibition,[11]; at 1.2 µM,30%
same,growth inhibition,[11]; at 3.7 µM,18%
same,growth inhibition,[11]; [17],17%
same,growth inhibition,[11]; at 11.0 µM,24%
same,growth inhibition,[11]; at 33.0 µM,55%
same,growth inhibition,[11]; [18],90% (active)
same,growth inhibition,[11]; at 50.0 µM,83.5% (active)
same,growth inhibition,[11]; at 100.0 µM,96% (active)
same,growth inhibition,[12]; at 1.2 µM,5%
same,growth inhibition,[12]; at 3.7 µM,11%
same,growth inhibition,[12]; at 11.0 µM,13%
same,growth inhibition,[12]; at 33.0 µM,40%
same,growth inhibition,[12]; at 100.0 µM,97% (active)
same,growth inhibition,[13]; at 1.2 µM,18%
same,growth inhibition,[13]; at 3.7 µM,13%
same,growth inhibition,[13]; at 11.0 µM,7%
same,growth inhibition,[13]; at 33.0 µM,48%
same,growth inhibition,[13]; at 100.0 µM,91% (active)
same,growth inhibition,[14]; at 1.2 µM,26%
same,growth inhibition,[14]; at 3.7 µM,30%
same,growth inhibition,[14]; at 11.0 µM,41%
same,growth inhibition,[14]; at 33.0 µM,62%
same,growth inhibition,[14]; at 100.0 µM,96% (active)
same,growth inhibition,[15]; [17],-9%
same,growth inhibition,[15]; [18],83% (active)
same,growth inhibition,[15]; at 50.0 µM,78.2% (active)
same,growth inhibition,[16]; at 1.2 µM,13%
same,growth inhibition,[16]; at 3.7 µM,14%
same,growth inhibition,[16]; at 11.0 µM,17%
same,growth inhibition,[16]; at 33.0 µM,35%
same,growth inhibition,[16]; at 100.0 µM,95% (active)
